Active and inactive are the calls of the source. Where a call stands in place of a potency, no number is given. Calls come from the whole dose curve; as a rule, active = well fitted cell-killing curve with a large enough effect; inconclusive = small, poorly fitted or top-dose-only effect; inactive = flat fitted curve, though single readings scatter.
Experiment: Cell Viability - LYMP1-002 - Assay at 24 hr (AID 993)
Details: LYMP1-002 lymphoblastoid cells viability; series mostly up to 92.2 µM
Text: NIH Chemical Genomics Center [NCGC]
NIH Molecular Libraries Screening Centers Network [MLSCN]
National Institutes of Environmental Health Sciences [NIEHS]
National Toxicology Program [NTP]
We have developed a 1536-well cell-based assay for quantitative high throughput screening (qHTS) against a number of cell lines to determine in vitro cytotoxicity of small molecules. This particular assay uses a human lymphoblastoid cell line (LYMP1-002) purchased from Coriell Institute for Medical Research.
NCGC Assay Protocol Summary:
The CellTiter-Glo luminescent cell viability assay (Promega) is a homogeneous method to measure the number of viable cells in culture. The end point readout of this assay is based on quantitation of intracellular ATP, an indicator of metabolic activity, using the luciferase reaction. Luciferase catalyzes the oxidation of beetle Luciferin to oxyluciferin and light in the presence of ATP. The luminescent signal is proportional to amount of ATP present.
Using the CellTiter-Glo luminescent cell viability assay, the amount of cellular ATP was measured in the lymphoblastoid cell line with complete culture medium following compound treatment for 24 hours. The assay was performed in opaque white Kalypsys 1536-well plates. In the screen, tetraoctylammonium bromide was used as positive control. Library compounds were measured for their ability to cause acute toxicity in the cell line, as reflected by a decrease in intracellular ATP levels, in a concentration-dependent manner. […] AC50 values were determined from concentration-response data modeled with the standard Hill equation.
qHTS protocol for CellTiter Glo lymphoblastoid cellular assay
[Step] [Parameter] [Value] [Description]
1. Reagent; 5 uL; 2500 lymphoblastoid cells/well
2. Time; 5 hr; 37 C incubation
4. Controls; 23 nL; Tetraoctylammonium bromide 6.4pM to 92 uM
5. Time; 24 hr; 37 C incubation
6. Reagent; 5 uL; CellTiter Glo reagent
7. Time; 30 min; Room Temperature
8. Detection; Luminescence; Viewlux plate reader
Keywords: cell viability, cytotoxicity, lymphoblastoid cell line, luminescence, NTPHTS, NTPHTS_NCGC, NIEHS, DSSTox, MLSMR, MLSCN, NIH Roadmap, qHTS, NCGC
Potency is the fitted concentration of half-maximal effect.

| SMILES | Potency |
| --- | --- |
| CC12CC1(C)C(=O)N(c1cc(Cl)cc(Cl)c1)C2=O (stereo not given) | inactive |
| ClP(Cl)(Cl)(Cl)Cl | inactive |
| Clc1cccc(Cl)c1 | inactive |
| CCN(N=O)C(N)=O | inactive |
| Nc1ccc2ccccc2c1 | inactive |
| Cc1cc(Cl)ccc1O | inactive |
| ClCCOCCCl | inactive |
| Clc1ccccc1 | inactive |
| CCNCC | inactive |
| CN1CSC(=S)N(C)C1 | 39.8 µM (active) |
| Cc1ccc2c(c1N)C(=O)c1ccccc1C2=O | inactive |
| c1ccc(Nc2ccc(Nc3ccccc3)cc2)cc1 | inactive |
| C=CCO | inactive |
| c1ccc(C2CO2)cc1 (stereo not given) | inactive |
| BrCCc1ccccc1 | inactive |
| CC(C)(COCC1CO1)COCC1CO1 (stereo not given) | inactive |
| C=CC=O | inactive |
| CCCCC(=O)Cl | inactive |
| ClCc1ccccc1 | inactive |
| Cc1coc2c1CCC(C)C2 (stereo not given) | inactive |

| SMILES | Potency |
| --- | --- |
| Clc1ccc(C(c2ccccc2Cl)C(Cl)(Cl)Cl)cc1 (stereo not given) | inactive |
| CN(C)N=O | inactive |
| COP(=S)(OC)SCn1nnc2ccccc2c1=O | inactive |
| BrCC(Br)C1CCC(Br)C(Br)C1 (stereo not given) | inactive |
| Clc1ccc(Cl)c(Cl)c1 | inactive |
| CCCBr | inactive |
| CCCC[N+](=O)[O-] | inactive |
| O=C(O)c1cc(Cl)ccc1Cl | inactive |
| C=CC(=O)OC | inactive |
| FC(Cl)(Cl)Cl | inactive |
| O=[N+]([O-])c1cccc2c([N+](=O)[O-])cccc12 | inactive |
| O=[N+]([O-])c1ccc(Cl)c(Cl)c1Cl | inactive |
| O=[N+]([O-])c1ccc2c3c(cccc13)CC2 | inactive |
| Cc1cc(N=Nc2ccccc2C)ccc1N | inactive |
| O=[N+]([O-])c1ccc(Cl)cc1 | inactive |
| C=CCOCC1CO1 (stereo not given) | inactive |
| O=C(O)C(Cl)Br (stereo not given) | inactive |
| c1ccc(N=NNc2ccccc2)cc1 | inactive |
| ClC(Cl)(Cl)C(Cl)(Cl)Cl | inactive |
| Oc1cccc(Cl)c1 | inactive |

Source: PubChem BioAssay (NCATS)
